Assay results reported in PubChem BioAssay (NCATS).
Records with an inconclusive call do not appear. Entries that show only a call come without a potency. Activity calls are given as the source filed them. Calls follow the shape of the dose curve; as a rule, active = well fitted inhibition curve with a large enough effect; inconclusive = small, poorly fitted or top-dose-only effect; inactive = flat fitted curve, though single readings scatter. Where a SMILES comes first, the peptide text is derived from it. [ ]: non-standard residue; d: D form. pGlu = O=C1CC[C@@H](C(=O)O)N1

system: MCC-26; test: qHTS assay to identify novel small-molecules to repurpose for Merkel cell carcinoma treatment (AID 1296009); conditions: MCC and control cell lines, CellTiter-Glo viability, 72 h; series mostly up to 46 µM; also: nearly all actives have a fitted effect of over 60% in size
Excerpt: MCC is a rare and aggressive neuroendocrine skin cancer with limited treatment options. Approximately 80% of MCCs have the Merkel cell polyomavirus (MCPyV) DNA integrated into the host genome (virus-positive: VP-MCC) and viral oncogenes drive oncogenesis. The remaining MCCs are virus-negative (VN-MCC) and are caused by UV mutagenesis. To identify novel treatments for VP-MCC and/or VN-MCC we screened three VP-MCC cell lines (WAGA, MKL-1, MKL-2), three VN-MCC cell lines (MCC-13, MCC-26, UISO), and four immortalized, non-transformed control cell lines (HaCaT, HEK293T, CRL7250, NIH-3T3) against ~2,400 compounds in the NCGC Pharmaceutical Collection (NPC) and ~1,900 compounds in the Mechanism Interrogation PlatE (MiPE). Using cell viability as a readout (CellTiter-Glo assay) we found both overlapping and distinct drugs that can be repurposed for the treatment of VP-MCC and VN-MCC.
A high-throughput screen was conducted in 1536-well white flat bottom plates (Corning) on a Kalypsys robotic system. Cell lines WAGA, MKL-1, MKL-2, MCC-13, MCC-26, UISO, HaCaT, HEK293T, CRL7250, and NIH-3T3 were screened against 2 small molecule annotated drug libraries NPC and MIPE in dose response (8 and 11 pt. respectively) measuring cell viability after 72 hours of incubation. […] A 1,536 pintool (Kalypsys) was used to transfer 23 nL of compound in DMSO to the 1,536-well assay plates. After 72 hr incubation at 37 degree celsius, 2.5 uL of CellTiter-Glo (Promega) was dispensed into each well using a BiorapTR. Plates were incubated at room temperature for 10 min, transferred to a ViewLux (PerkinElmer) and the luminescence was recorded using an exposure time of 2 seconds. Relative luminescence units (RLUs) were normalized to in-plate controls (no cells as a positive (cytotoxicity) control, DMSO as negative control) and the normalized data was processed using NCATS in-house software.
Potency is read from the fitted curve at half-maximal effect.

SMILES	Potency
NCC(=O)O	inactive
CCc1cc(S(=O)(=O)O)c2cc(C(C)C)cccc1-2	inactive
CCCCC/C=C\C/C=C\CCCCCCCC(=O)NC(C)c1ccccc1 (stereo not given)	inactive
CCCCCCCCCCCCCCCC[N+](C)(C)Cc1ccccc1	29.9 µM (active)
Cc1ccccc1C(=O)N1CC/C(=N\OS(=O)(=O)O)c2ccc(Cl)cc21	inactive
C#CC(C)(CC)OC(=O)c1ccccc1C(=O)O (stereo not given)	inactive
O=C(CCCCC(=O)Nc1c(I)cc(I)c(C(=O)O)c1I)Nc1c(I)cc(I)c(C(=O)O)c1I	inactive
COC(=O)CCCCC(CCSS/C(CCO)=C(\C)N(C=O)Cc1cnc(C)nc1N)SC(C)=O (stereo not given)	inactive
CC[N+](CC)(CC)CCOC(=O)C(C1CCCC1)C1CCCC1	inactive
CC(CC1c2ccccc2CCc2ccccc21)CN(C)C (stereo not given)	inactive
COC(=O)c1ccc(NC(C)=O)cc1OC	inactive
COc1cc2c(cc1OC)CN(C(=O)[C@H](C)N[C@@H](CCc1ccccc1)C(=O)O)[C@H](C(=O)O)C2	inactive
CCCCN(CCCC)C(C(N)=O)c1ccc(OC)cc1 (stereo not given)	inactive
C#Cc1ccc(-c2ccccc2F)cc1	inactive
O=C(OCC(COC(=O)c1cccnc1)(COC(=O)c1cccnc1)COC(=O)c1cccnc1)c1cccnc1	inactive
CC(C)=CCC/C(C)=C/CC/C(C)=C/CCC(=O)OC/C=C(\C)CCC=C(C)C	inactive
C[C@H](N)C(=O)N[C@@H](C)C(=O)NC1[C@H]2CN(c3nc4c(cc3F)c(=O)c(C(=O)O)cn4-c3ccc(F)cc3F)C[C@@H]12 (stereo not given in full)	inactive
CCCCCOc1ccccc1/C(=C\SC)n1ccnc1	inactive
CCOC(=O)CN1CCCC1=O	inactive
CC(NC(CCc1ccccc1)C(=O)O)C(=O)N1C(=O)N(C)CC1C(=O)O (stereo not given)	inactive

SMILES	Potency
C/C(=C(/OCCOc1ccc(Cl)cc1)c1ccc(Cl)cc1Cl)n1ccnc1	inactive
CC1(C)O[C@@H]2C[C@H]3[C@@H]4CCC5=CC(=O)C=C[C@]5(C)[C@@]4(F)[C@@H](O)C[C@]3(C)[C@]2(C(=O)CO)O1	inactive
CN1Cc2cc(C(=O)N3CCC(C4CCNCC4)CC3)ccc2NC(CC(=O)O)C1=O (stereo not given)	inactive
CO[C@]1(NC(=O)CSC(F)F)C(=O)N2C(C(=O)O)=C(CSc3nnnn3CCO)CO[C@H]21	inactive
Cc1ccc2ccc(Cl)cc2n1	inactive
CC(C(=O)O)c1ccc(/C=C2\CCCCC2=O)cc1 (stereo not given)	inactive
O=S(=O)(O)c1ccc2nc(-c3ccccc3)[nH]c2c1	inactive
CCC(=O)O[C@H]1[C@H](O[C@@H]2[C@@H](C)[C@H](O[C@H]3C[C@@](C)(OC)[C@@H](O)[C@H](C)O3)[C@@H](C)C(=O)O[C@H](CC)[C@@](C)(O)[C@H](O)[C@@H](C)C(=O)[C@H](C)C[C@@]2(C)O)O[C@H](C)C[C@@H]1N(C)C	inactive
O=C(CCC1CCN(Cc2ccccc2)CC1)c1ccc2c(c1)NCCCC2	inactive
C[C@H]1C[C@@H]2[C@H]([C@@H](O)C[C@@]3(C)[C@H]2CC[C@]3(O)C(=O)CO)[C@@]2(C)C=CC(=O)C=C12	inactive
CN1C(=O)c2ccccc2C1=O	inactive
CNC[C@H](O)[C@@H](O)[C@H](O)[C@H](O)CO	inactive
Cc1oc(-c2ccccc2)nc1CCC(=O)c1ccc(CC2SC(=O)NC2=O)cc1 (stereo not given)	inactive
CCNC(=O)[C@@H]1CCCN1C(=O)[C@H](CCCN=C(N)N)NC(=O)[C@H](CC(C)C)NC(=O)CNC(=O)[C@H](Cc1ccc(O)cc1)NC(=O)[C@H](CO)NC(=O)[C@H](Cc1c[nH]c2ccccc12)NC(=O)[C@H](Cc1cnc[nH]1)NC(=O)[C@@H]1CCC(=O)N1 ([pGlu]HWSYGLRP-NHEt)	inactive
CC(=O)N1CCN(c2ccc(O)cc2)CC1	inactive
CN1CCCN(C(c2ccccc2)c2ccc(Cl)cc2)CC1 (stereo not given)	inactive
O=C(OCC1(COC(=O)c2cccnc2)CCCC(COC(=O)c2cccnc2)(COC(=O)c2cccnc2)C1O)c1cccnc1	inactive
Cc1ccccc1N1CCN(CCc2nnc3n2CCCC3)CC1	inactive
Nc1ccc(C(=O)N2CC3CC(CN(Cc4ccccc4)C3)C2)cc1	inactive
CCCCCCCC(=O)[O-].CCCCCCCC(=O)[O-].[Zn+2]	inactive
